Screening data from PubChem.
CaV13 ICDI inh: Primary screen for inhibitors of IQ motif and Ca2+-dependent inactivation inhibitor domain binding in CACNA1D, Förster resonance energy transfer in living cells, …; HEK cells, CFP/YFP FRET ICDI-IQ, plate reader, 10 min; percent FRET-ratio fall versus neutral wells; inhibition, % at 12.3 µM; 340,000 tested, 0.098% active; AID 743397;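 active = mean replicate inhibition of at least 30% and at least 1% of replicates passing that level; inconclusive = only one of the two criteria is met; inactive = neither criterion is met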;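 also: 0% = median of the neutral control wells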
Ecoli rRNA inh: inhibitors of bacterial rRNA selective over humanized ribosomes | E. coli WT GFP vs humanized-ribosome RFP mutants, fluorescence, 24 h; stronger effect = lower value; DMSO median 0, no signal -100 | GFP signal change (wild-type ribosome), % (no concentration beside the values) | 350,000 tested, 1.6% active | AID 720706;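 active = significant combined selectivity score with lowered wild-type GFP, culture density cut under 30%, mutant RFP and density less affected; inactive = any of these conditions unmet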
DENV2 CPE rescue: inhibitors of DENV2 cytopathic effect; AID 651640; CPE inhibition, % at 9.99 µM; 350,000 tested, 1.7% active; DENV2-infected cells, cytopathic effect rescue, plate reader; in the data active = CPE inhibition above about 20%, passing the limit was not always enough; inconclusive = no clear call, values can overlap the other calls; tested in BHK-21 cells;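 also: 0% = median of neutral control wells and 100% = median of positive control wells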
ERAP1 inh: inhibitors of human ERAP1 aminopeptidase; Q9NZ08; recombinant ERAP1, Leu-AMC fluorescence, 60 min; inhibition, % at 10.7 µM; 340,000 tested, 0.15% active;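 active = mean replicate inhibition of at least 30%, or all replicates individually reaching that 30% level; inactive = mean below 30% and not every replicate reaching it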;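 also: 0% = neutral control wells and 100% = L-leucinethiol positive control wells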
Target sequence (Q9NZ08 whole entry, looked up): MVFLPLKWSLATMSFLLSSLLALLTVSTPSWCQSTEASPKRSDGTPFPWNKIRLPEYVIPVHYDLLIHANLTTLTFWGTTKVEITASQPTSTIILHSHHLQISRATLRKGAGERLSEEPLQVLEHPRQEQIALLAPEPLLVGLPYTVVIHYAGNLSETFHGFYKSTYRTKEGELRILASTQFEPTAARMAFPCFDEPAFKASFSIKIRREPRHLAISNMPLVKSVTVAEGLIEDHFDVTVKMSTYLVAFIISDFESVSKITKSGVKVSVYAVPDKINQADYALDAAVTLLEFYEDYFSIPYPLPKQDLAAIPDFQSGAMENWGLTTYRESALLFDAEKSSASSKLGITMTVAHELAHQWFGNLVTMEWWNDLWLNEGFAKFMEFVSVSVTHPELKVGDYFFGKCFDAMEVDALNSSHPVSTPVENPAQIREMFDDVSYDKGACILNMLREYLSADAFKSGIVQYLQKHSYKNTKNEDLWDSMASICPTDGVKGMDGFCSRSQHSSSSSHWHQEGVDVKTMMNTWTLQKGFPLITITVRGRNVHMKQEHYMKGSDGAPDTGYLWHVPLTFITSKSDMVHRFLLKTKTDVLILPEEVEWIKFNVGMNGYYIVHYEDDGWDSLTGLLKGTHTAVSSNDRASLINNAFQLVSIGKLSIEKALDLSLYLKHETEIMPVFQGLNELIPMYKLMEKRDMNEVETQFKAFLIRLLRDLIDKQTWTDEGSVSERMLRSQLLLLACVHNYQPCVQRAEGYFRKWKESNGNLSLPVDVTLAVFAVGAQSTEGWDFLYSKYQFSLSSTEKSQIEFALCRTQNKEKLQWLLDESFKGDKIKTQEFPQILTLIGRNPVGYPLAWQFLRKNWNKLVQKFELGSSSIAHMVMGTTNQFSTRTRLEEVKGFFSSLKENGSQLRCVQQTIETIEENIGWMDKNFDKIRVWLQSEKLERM
GSIS activator: GLuc luminescence reporter in INS-1E cells, primary screen for activators of glucose-dependent secretion of insulin; INS-1E GLuc reporter insulin secretion, 2-3 h; activation, % at 16.6 µM; 370,000 tested, 0.61% active; AID 743287;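 active = lowest replicate activation of at least 40%, so every replicate reaches that level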;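 also: 0% = median of neutral control wells and 100% = median of IBMX positive control wells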
PGC1a acetyl inh: PGC1a acetylation modulation, inhibitor mode; U2OS PGC1a acetylation, AlphaScreen anti-acetyl-lysine; with virally co-expressed GCN5 acetyltransferase; inhibition, % at 15.6 µM; 350,000 tested, 0.17% active;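 active = every replicate shows inhibition of at least 40%; inconclusive = mean inhibition at least 40% but some replicate below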;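 also: 0% = neutral control wells and 100% = positive control wells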
Starred values were filed as active, the others as inactive. This is a sample that favours compounds with a hit; in the whole collection about 3.2% have one here.

Results for Cc1noc(C)c1NC(=O)N(C)C[C@H]1Oc2cc(C#CCC3CCCC3)ccc2S(=O)(=O)N([C@H](C)CO)C[C@H]1C ?
Ecoli rRNA inh: -4.7; DENV2 CPE rescue: -3.4; ERAP1 inh: 1.2; GSIS activator: 0.7; PGC1a acetyl inh: 1.7

How did O=C(Oc1c(CN2CCOCC2)cc(Cl)c2cccnc12)c1ccccc1Br do in these assays?
CaV13 ICDI inh: -3.6; Ecoli rRNA inh: -35.0; DENV2 CPE rescue: 41.0*; ERAP1 inh: 7.8; GSIS activator: -27.0; PGC1a acetyl inh: 16.8

What do the screens show for `Cc1cc(NC(=O)Nc2cccc(C(F)(F)F)c2)n(C)n1`?
CaV13 ICDI inh: 8.3; Ecoli rRNA inh: 0.1; DENV2 CPE rescue: 3.9; ERAP1 inh: -1.4; GSIS activator: 2.6

What do the screens show for `COc1cccc(OC)c1NC(=O)C1CCCN1C(=O)NCc1ccccc1` (stereo unspecified)?
CaV13 ICDI inh: -4.7; PGC1a acetyl inh: 96.9*

What do the screens show for `O=C(C1=C[C@H](c2csc3ccccc23)C[C@H](OCCCCO)O1)N1CCCCCCC1`?
DENV2 CPE rescue: -6.6; ERAP1 inh: 3.9; PGC1a acetyl inh: -14.8

How did Cc1ccc(S(=O)(=O)Nc2cccc3c2O[C@@H](CN(C)S(=O)(=O)c2ccc(Cl)cc2)[C@@H](C)CN([C@@H](C)CO)C3=O)cc1 do in these assays?
Ecoli rRNA inh: -0.8; DENV2 CPE rescue: 20.8*; ERAP1 inh: 1.8; GSIS activator: -5.0; PGC1a acetyl inh: 3.6

What do the screens show for `COCC(=O)Nc1ccc2c(c1)C(=O)N(C)[C@@H]1CC[C@@H](CC(=O)NCc3ccccc3F)O[C@H]1CO2`?
Ecoli rRNA inh: 3.0; DENV2 CPE rescue: -3.6; ERAP1 inh: -0.6; GSIS activator: 4.6; PGC1a acetyl inh: -2.6

How did CCCc1nc2c(C)cc(Br)cn2c1Cc1ccc(OC)cc1C do in these assays?
CaV13 ICDI inh: -4.4; DENV2 CPE rescue: 20.6*; ERAP1 inh: 1.5; PGC1a acetyl inh: 4.4

What do the screens show for `O=C(C[C@H]1CC[C@@H]2[C@H](COC[C@H](O)CN2S(=O)(=O)c2ccc(F)cc2)O1)N[C@H]1CCN(Cc2ccccc2)C1`?
Ecoli rRNA inh: 1.0; DENV2 CPE rescue: -11.7; ERAP1 inh: 2.6; GSIS activator: -12.3; PGC1a acetyl inh: -0.2

Results for O=c1c2ccccc2oc2ccc(NCCCN3CCOCC3)cc12 ?
CaV13 ICDI inh: -18.9; Ecoli rRNA inh: -5.1; DENV2 CPE rescue: inconclusive; ERAP1 inh: -1.4; PGC1a acetyl inh: 3.8

How did Cc1noc(C)c1NC(=O)N(C)C[C@@H]1OCCCC[C@H](C)Oc2ccc(NC(=O)Nc3ccc4c(c3)OCO4)cc2C(=O)N([C@@H](C)CO)C[C@H]1C do in these assays?
Ecoli rRNA inh: 1.0; DENV2 CPE rescue: 13.1; ERAP1 inh: -1.6; GSIS activator: -2.2; PGC1a acetyl inh: 0.8

How did N=c1oc2cc(O)ccc2cc1C(=O)Nc1ccc(Cl)cc1 do in these assays?
CaV13 ICDI inh: 112.5*; Ecoli rRNA inh: -35.1; DENV2 CPE rescue: 1.1; ERAP1 inh: -20.3; GSIS activator: 3.8

What do the screens show for `O=C(NNC(=O)c1cc2ccccc2o1)c1ccncc1`?
CaV13 ICDI inh: -8.7; Ecoli rRNA inh: -2.3; DENV2 CPE rescue: -1.7; ERAP1 inh: 0.4; GSIS activator: -2.4; PGC1a acetyl inh: 25.4

How did O=C(Nc1ccc2c(c1)OCO2)c1ccc(CO)cc1 do in these assays?
CaV13 ICDI inh: -6.0; Ecoli rRNA inh: 8.1; DENV2 CPE rescue: 15.8; ERAP1 inh: 1.6; GSIS activator: 3.0; PGC1a acetyl inh: -11.7

What do the screens show for `Cc1cc(SCC(=O)c2ccccc2)n2ncc(-c3ccccc3)c2n1`?
CaV13 ICDI inh: 6.9; Ecoli rRNA inh: -51.2*; DENV2 CPE rescue: -4.0; ERAP1 inh: 1.0; GSIS activator: 6.2

What do the screens show for `COc1ccc(CNc2ncnc3c2[nH]c2ccccc23)cc1`?
CaV13 ICDI inh: -5.0; Ecoli rRNA inh: -55.4*; DENV2 CPE rescue: -12.1; ERAP1 inh: -6.6; GSIS activator: -35.9; PGC1a acetyl inh: -20.0

What do the screens show for `CCCN1C[C@@H](C)[C@@H](OC)CN(C)C(=O)c2cc(NC(=O)C3CCOCC3)ccc2OC[C@H]1C`?
Ecoli rRNA inh: 0.4; DENV2 CPE rescue: 26.2*; ERAP1 inh: -2.9; GSIS activator: 44.1; PGC1a acetyl inh: 7.0

How did CN(C)S(=O)(=O)N1CCN(c2cc(Cl)ccc2Cl)CC1 do in these assays?
CaV13 ICDI inh: -4.8; PGC1a acetyl inh: -11.0

What do the screens show for `O=C(C[C@@H]1C[C@H]2c3cc(NC(=O)NC4CCCC4)ccc3O[C@H]2[C@H](CO)O1)NCCc1ccccc1`?
Ecoli rRNA inh: -1.1; DENV2 CPE rescue: -3.1; ERAP1 inh: -2.1; GSIS activator: 20.2; PGC1a acetyl inh: 3.5

What do the screens show for `CCOc1ccc(C(=O)OCC(=O)Nc2cc(C)on2)cc1OCC`?
CaV13 ICDI inh: -6.8; GSIS activator: 62.3*; PGC1a acetyl inh: 1.0

Results for C[C@H]1CN([C@@H](C)CO)S(=O)(=O)c2ccc(-c3ccc(C(=O)N(C)C)cc3)cc2O[C@H]1CN(C)C(=O)C1CCCCC1 ?
Ecoli rRNA inh: -0.4; DENV2 CPE rescue: -3.6; ERAP1 inh: -1.8; GSIS activator: -0.8; PGC1a acetyl inh: 8.5

Results for COc1ccc(S(=O)(=O)N(C)C[C@H]2OCCCC[C@H](C)Oc3ccc(NC(=O)Cc4ccccc4)cc3C(=O)N([C@@H](C)CO)C[C@@H]2C)cc1 ?
Ecoli rRNA inh: 0.0; DENV2 CPE rescue: 27.2*; ERAP1 inh: -3.8; GSIS activator: -9.6; PGC1a acetyl inh: 5.6

What do the screens show for `COCC#Cc1ccc2c(c1)O[C@@H](CN(C)C(=O)Nc1ccccc1F)[C@H](C)CN([C@@H](C)CO)S2(=O)=O`?
Ecoli rRNA inh: 1.3; DENV2 CPE rescue: 90.1*; ERAP1 inh: 7.1; GSIS activator: 4.7; PGC1a acetyl inh: -9.1

What do the screens show for `Cc1cccn2c(=O)c3cc(C(=O)NCC4CCCO4)c(=N)n(CC4CCCO4)c3nc12` (stereo unspecified)?
CaV13 ICDI inh: 58.3*; Ecoli rRNA inh: 4.1; DENV2 CPE rescue: inconclusive; ERAP1 inh: 82.2*; GSIS activator: 11.9; PGC1a acetyl inh: 2.7

How did CCC(=O)N1C[C@@H](C)[C@@H](OC)CN(C)C(=O)c2cc(NS(C)(=O)=O)ccc2OC[C@@H]1C do in these assays?
Ecoli rRNA inh: 0.2; DENV2 CPE rescue: 1.8; ERAP1 inh: 0.4; GSIS activator: -1.0; PGC1a acetyl inh: 11.6
